# Many of the other results were omitted from the sample, so the strongest signals are more common in it than they were.
# How the values were obtained:
# Assay in all cases: glycan array binding signal (z-score within array); higher = stronger binding
# [1] = test system: Kdn(a2-3)Gal(b1-4)GlcNAc; conditions: glycan notation: IUPAC condensed, linker removed
# How it was run: (§1)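 Columns mapping to the same glycan were averaged after glycan names were converted to IUPAC-condensed notation. The data come from 3228 arrays in the Consortium for Functional Glycomics database, limited to those with an available protein sequence. Binding is reported as a within-array Z-score averaged across arrays of one protein sequence and across linkers.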
# [2] = test system: Kdn(a2-3)Gal(b1-4)[Fuc(a1-3)]GlcNAc; conditions: glycan notation: IUPAC condensed, linker removed
# How it was run: as §1
# [3] = test system: Kdn(a2-6)Gal(b1-4)GlcNAc; conditions: glycan notation: IUPAC condensed, linker removed
# How it was run: as §1
# [4] = test system: Man(a1-2)Man(a1-2)Man(a1-3)[Man(a1-2)Man(a1-3)[Man(a1-2)Man(a1-6)]Man(a1-6)]Man(b1-4)GlcNAc(b1-4)GlcNAc; conditions: glycan notation: IUPAC condensed, linker removed
# How it was run: as §1
# [5] = test system: Man(a1-2)Man(a1-2)Man(a1-3)[Man(a1-2)Man(a1-6)[Man(a1-3)]Man(a1-6)]Man(b1-4)GlcNAc(b1-4)GlcNAc; conditions: glycan notation: IUPAC condensed, linker removed; mutation: D138V, E140I
# How it was run: as §1
# [6] = test system: Man(a1-2)Man(a1-2)Man(a1-6)[Man(a1-3)]Man; conditions: glycan notation: IUPAC condensed, linker removed
# How it was run: as §1
# [7] = test system: Man(a1-2)Man(a1-3)[Man(a1-2)Man(a1-6)]Man(a1-6)[Man(a1-2)Man(a1-2)Man(a1-3)]Man(b1-4)GlcNAc(b1-4)GlcNAc; conditions: glycan notation: IUPAC condensed, linker removed
# How it was run: as §1
# [8] = test system: Man(a1-2)Man(a1-3)[Man(a1-2)Man(a1-6)]Man(a1-6)[Man(a1-2)Man(a1-2)Man(a1-3)]Man; conditions: glycan notation: IUPAC condensed, linker removed
# How it was run: as §1
# [9] = test system: Man(a1-2)Man(a1-3)Man; conditions: glycan notation: IUPAC condensed, linker removed
# How it was run: as §1
# Sequence of Avaren (Actinomycete K97) (chain, as listed by the source): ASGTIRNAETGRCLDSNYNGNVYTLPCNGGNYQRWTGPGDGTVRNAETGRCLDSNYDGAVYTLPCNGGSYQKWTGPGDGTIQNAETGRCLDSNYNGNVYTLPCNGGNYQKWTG
# Sequence of CHI3L1 (Homo sapiens), P36222 (P36222 whole entry): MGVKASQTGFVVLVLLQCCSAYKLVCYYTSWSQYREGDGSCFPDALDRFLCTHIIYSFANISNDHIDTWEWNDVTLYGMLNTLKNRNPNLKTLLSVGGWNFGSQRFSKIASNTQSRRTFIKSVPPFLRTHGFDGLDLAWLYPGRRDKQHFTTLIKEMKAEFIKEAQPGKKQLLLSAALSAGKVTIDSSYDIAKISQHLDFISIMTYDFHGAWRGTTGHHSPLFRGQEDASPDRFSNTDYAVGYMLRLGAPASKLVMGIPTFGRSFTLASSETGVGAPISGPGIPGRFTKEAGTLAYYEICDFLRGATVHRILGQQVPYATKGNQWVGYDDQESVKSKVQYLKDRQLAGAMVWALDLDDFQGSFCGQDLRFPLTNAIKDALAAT
# Sequence of C3b (Homo sapiens), P01024 (P01024 23-667): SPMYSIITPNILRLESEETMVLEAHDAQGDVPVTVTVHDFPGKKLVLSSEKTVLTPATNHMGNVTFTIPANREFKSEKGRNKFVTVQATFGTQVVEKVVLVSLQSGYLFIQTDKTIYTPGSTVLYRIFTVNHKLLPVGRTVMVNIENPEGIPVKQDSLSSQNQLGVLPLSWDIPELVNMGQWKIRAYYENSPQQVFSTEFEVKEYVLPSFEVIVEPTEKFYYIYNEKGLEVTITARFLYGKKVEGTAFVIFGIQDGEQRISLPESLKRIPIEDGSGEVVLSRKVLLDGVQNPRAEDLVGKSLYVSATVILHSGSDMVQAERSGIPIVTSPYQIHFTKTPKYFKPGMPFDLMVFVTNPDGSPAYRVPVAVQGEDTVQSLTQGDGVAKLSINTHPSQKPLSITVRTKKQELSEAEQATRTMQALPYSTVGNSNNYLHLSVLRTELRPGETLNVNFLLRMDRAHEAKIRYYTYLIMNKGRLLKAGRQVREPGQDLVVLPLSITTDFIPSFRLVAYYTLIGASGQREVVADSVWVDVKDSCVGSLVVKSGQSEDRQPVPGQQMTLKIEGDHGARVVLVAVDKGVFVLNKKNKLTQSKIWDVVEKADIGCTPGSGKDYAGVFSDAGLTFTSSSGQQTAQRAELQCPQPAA
# Sequence of CHT (Homo sapiens) (chain, as listed by the source): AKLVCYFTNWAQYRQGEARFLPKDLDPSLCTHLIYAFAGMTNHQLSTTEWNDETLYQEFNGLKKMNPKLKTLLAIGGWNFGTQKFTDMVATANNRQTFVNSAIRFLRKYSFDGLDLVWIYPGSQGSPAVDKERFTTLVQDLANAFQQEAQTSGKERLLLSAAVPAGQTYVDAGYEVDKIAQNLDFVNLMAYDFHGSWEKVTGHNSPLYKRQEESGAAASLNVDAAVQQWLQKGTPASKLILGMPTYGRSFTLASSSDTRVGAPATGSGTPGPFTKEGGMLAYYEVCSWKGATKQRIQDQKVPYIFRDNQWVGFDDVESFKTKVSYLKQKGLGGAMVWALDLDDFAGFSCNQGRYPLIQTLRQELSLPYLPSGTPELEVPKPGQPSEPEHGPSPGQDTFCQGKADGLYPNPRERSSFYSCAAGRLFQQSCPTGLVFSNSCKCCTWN
# Sequence of PILRa (Mus musculus), Q2YSF3 (Q2YSF3 entry or part of it): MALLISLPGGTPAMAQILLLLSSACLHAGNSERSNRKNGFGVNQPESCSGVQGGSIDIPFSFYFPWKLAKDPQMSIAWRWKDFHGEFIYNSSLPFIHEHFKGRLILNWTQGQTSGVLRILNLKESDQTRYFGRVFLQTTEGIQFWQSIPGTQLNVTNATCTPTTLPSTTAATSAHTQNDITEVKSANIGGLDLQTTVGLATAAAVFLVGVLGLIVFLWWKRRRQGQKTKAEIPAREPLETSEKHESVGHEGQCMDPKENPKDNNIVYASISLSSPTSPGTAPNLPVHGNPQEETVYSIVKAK
# Sequence of PILRb (Mus musculus), Q2YSF2 (Q2YSF2 entry or part of it): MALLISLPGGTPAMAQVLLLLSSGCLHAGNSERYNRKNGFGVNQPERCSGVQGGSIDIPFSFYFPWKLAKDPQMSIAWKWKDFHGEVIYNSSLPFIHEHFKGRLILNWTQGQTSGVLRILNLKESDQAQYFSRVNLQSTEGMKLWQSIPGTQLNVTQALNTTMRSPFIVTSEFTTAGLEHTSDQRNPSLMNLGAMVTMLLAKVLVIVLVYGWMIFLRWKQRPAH
# Sequence of SRLC (Mus musculus), Q8VIF6 (Q8VIF6 other isoform, or with tags, fused parts or gaps): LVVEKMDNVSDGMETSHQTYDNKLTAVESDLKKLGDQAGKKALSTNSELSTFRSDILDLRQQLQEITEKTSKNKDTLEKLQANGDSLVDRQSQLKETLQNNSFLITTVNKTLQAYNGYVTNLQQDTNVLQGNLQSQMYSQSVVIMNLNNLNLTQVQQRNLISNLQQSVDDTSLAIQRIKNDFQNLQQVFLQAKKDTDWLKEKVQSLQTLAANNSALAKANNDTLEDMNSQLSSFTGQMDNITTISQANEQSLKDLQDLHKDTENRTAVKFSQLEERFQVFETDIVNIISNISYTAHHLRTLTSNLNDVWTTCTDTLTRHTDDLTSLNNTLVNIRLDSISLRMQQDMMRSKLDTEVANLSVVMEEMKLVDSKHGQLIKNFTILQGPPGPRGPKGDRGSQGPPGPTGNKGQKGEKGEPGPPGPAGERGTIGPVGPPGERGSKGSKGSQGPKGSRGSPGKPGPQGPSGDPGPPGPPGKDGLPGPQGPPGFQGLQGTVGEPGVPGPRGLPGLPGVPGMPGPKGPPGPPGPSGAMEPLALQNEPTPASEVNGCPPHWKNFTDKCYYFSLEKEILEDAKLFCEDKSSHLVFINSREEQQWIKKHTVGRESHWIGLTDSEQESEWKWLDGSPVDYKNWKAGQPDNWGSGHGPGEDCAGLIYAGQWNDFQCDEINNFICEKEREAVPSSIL
# Sequence of Aggrecan (Rattus norvegicus), NP_071526 (chain, as listed by the source): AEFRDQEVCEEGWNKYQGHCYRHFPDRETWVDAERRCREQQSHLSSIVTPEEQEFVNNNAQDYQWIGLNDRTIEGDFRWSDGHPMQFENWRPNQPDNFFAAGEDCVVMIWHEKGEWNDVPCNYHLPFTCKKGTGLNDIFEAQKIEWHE
substance,measurement,setting,value
"C3b (Homo sapiens), P01024",glycan array binding signal (z-score),[1],-0.561
"CHI3L1 (Homo sapiens), P36222",glycan array binding signal (z-score),[1],-0.144
same,glycan array binding signal (z-score),[2],0.381
"PILRb (Mus musculus), Q2YSF2",glycan array binding signal (z-score),[2],0.391
"PILRa (Mus musculus), Q2YSF3",glycan array binding signal (z-score),[3],-0.059
"SRLC (Mus musculus), Q8VIF6",glycan array binding signal (z-score),[4],-0.241
CHT (Homo sapiens),glycan array binding signal (z-score),[5],-0.189
Avaren (Actinomycete K97),glycan array binding signal (z-score),[6],14.7
same,glycan array binding signal (z-score),[7],1.26
same,glycan array binding signal (z-score),[8],11.2
"Siglec-8 (Homo sapiens), Q9NYZ4",glycan array binding signal (z-score),[9],-0.003
"Aggrecan (Rattus norvegicus), NP_071526",glycan array binding signal (z-score),[7],0.607
